Experimental data: PubChem BioAssay (NCI)
About 83,000 compounds went through this panel and 20% of them were active in at least one assay; those are over-represented in the sample as a whole.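 The test compound was applied at a single concentration to cells in 96-well plates for 48 hours, and percent growth was recorded.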 Active and inactive are the calls of the source. Rule for the calls: active = growth percent below 10; inactive = the rest.

test system: HL-60(TB) leukemia; assay: NCI-60 one-dose screen, 48 h (100 = growth as untreated, 0 = no growth, -100 = all killed); settings: 10 µM unless noted

Compound	growth
CNC(=O)c1cc(Oc2ccc(NC(=O)c3nc(S(C)(=O)=O)n(C)c3-c3ccc(F)cc3)cc2)ccn1	69.8% (inactive)
O=C(Nc1ccccc1)Nc1ccc2cc3ccc(NC(=O)Nc4ccccc4)cc3nc2c1	50.9% (inactive)
Oc1ccc(-c2nc3ccccc3s2)cc1CN(Cc1ccccn1)Cc1ccccn1	1.27% (active)
Cn1c(=O)c2[nH]c(NN)nc2n(C)c1=O	91.6% (inactive)
Cc1nc2cc(Nc3nc(Nc4ccc(F)cc4)nc(-c4ccc(Cl)cc4)n3)ccc2n1Cc1ccccc1	-29.6% (active)
Oc1c(C(Nc2ccccn2)c2cccc(Oc3ccccc3)c2)ccc2cccnc12 (stereo not given)	-51.9% (active)
CC1(C)N=C(N)N=C(N)N1c1ccc(F)c(C(F)(F)F)c1	13.4% (inactive)
N=C(N)c1ccc(-c2ccc(-c3cccs3)o2)cc1	-28.5% (active)
COc1ccc(-c2cc3c(oc2=O)-c2ccccc2OC3OC(C)=O)cc1 (stereo not given)	85.8% (inactive)
CN(C)c1ccc(Nc2c3ccccc3nc3cc(NC(=O)CCN4CCCC4)ccc23)cc1	-57.9% (active)
OC1CCCc2ccccc21 (stereo not given)	98.4% (inactive)
CCOC(=O)/C=C/c1ccc([N+](=O)[O-])o1	-4.64% (active)
O=C1OC[C@H]2[C@H](c3ccc(O)c(O)c3)c3cc(O)c(O)cc3C[C@H]12	217% (inactive)
COc1cccc(C(=O)NC(c2ccc(C)cc2)c2cc(Cl)c3cccnc3c2O)c1 (stereo not given)	4.15% (active)
CCOC(=O)CSSCC(=O)OCC	108% (inactive)
C[C@]12CC[C@@H]3c4cc(OC(F)F)c(O)cc4CC[C@H]3[C@@H]1CC[C@@H]2OS(N)(=O)=O	7.66% (active)
CC(=O)C1N=NCC1c1ccccc1 (stereo not given)	96.8% (inactive)
Nc1[nH]nc2nc(-c3ccccc3)n3c4ccccc4nc3c12	97.5% (inactive)
CC1=C/C(=N\N=C2/C=C(C)CC(C)(C)C2)CC(C)(C)C1	84.1% (inactive)
COc1cccc(-c2nc(-c3ccc(NS(=O)(=O)c4ccccc4)cc3)[nH]c2-c2ccnc(Br)c2)c1	-11.5% (active)

Compound	growth
COc1ccc(OC)c(-c2cc(-c3ccc(Cl)cc3)c3c(N)c(C(=O)c4ccc(Cl)cc4)sc3n2)c1	110% (inactive)
C=C(C)[C@@H]1CC[C@]2(C(=O)OCCOCCOCC[P+](c3ccccc3)(c3ccccc3)c3ccccc3)CC[C@]3(C)[C@H](CC[C@@H]4[C@@]5(C)CC[C@H](OC(=O)C(Cl)Cl)C(C)(C)[C@@H]5CC[C@]43C)[C@@H]12	-47.8% (active)
CCCCCCCCCC1=NC(C)(C)CN1C(C)(C)CO	-20.8% (active)
N/C(=N\c1nc2ccccc2[nH]1)NC(=O)Cc1cccc2ccccc12	82.4% (inactive)
Cc1c(Cl)cc(Cl)c(N)c1Cl	102% (inactive)
COC(=O)c1c2c(c[n+]([O-])c1C)C(=O)C=C(NCc1ccccc1)C2=O	-49.4% (active)
NCCNc1nc(-c2ccccc2)nc2nc(-c3ccccc3)oc12	97.9% (inactive)
Nc1ncc(-c2ccc3ncnc(Nc4cccc(Cl)c4)c3c2)cn1	58.1% (inactive)
Cc1ccc2c(C)c3c(ccc4ccccc43)c[n+]2c1	94.4% (inactive)
CCCCOc1nc2ccc(OC)cc2cc1-c1cc(-c2ccc(Cl)cc2)nc(-c2ccc(Cl)cc2)c1	103% (inactive)
COc1cc(-c2nn(C(=O)NCCN3CCN(C)CC3)cc2-c2ccncc2)ccc1Cl	93.2% (inactive)
CN(C)c1ccc(/C=C2/C=C(c3ccccc3)OC2=O)cc1	4.38% (active)
C/C(=N\O)c1ccc(NC(=O)CSc2nnc(-c3cc(-c4ccc(S(C)(=O)=O)cc4)nc4ccccc34)n2-c2ccccc2)cc1	84% (inactive)
C=CC(=O)Nc1cc2c(Nc3ccc(F)c(Cl)c3)ncnc2cc1C#CC(C)(C)N1CCN(C)CC1	-47.6% (active)
COC(=O)[C@@]12CC[C@@H](C)[C@]3(C[C@@H](c4ccoc4)OC3=O)[C@H]1CC[C@@H]1O[C@@]12C	104% (inactive)
Cc1ccc(C2CC(c3nc(-c4ccc(Cl)cc4)oc3C)=NN2C(=O)c2ccncc2)cc1 (stereo not given)	97.7% (inactive)
COc1ccc(S(=O)(=O)n2cc(C3OC(c4cc(OC)c(OC)c(OC)c4)=NN3C(C)=O)c3ccccc32)cc1OC (stereo not given)	111% (inactive)
CC(=O)O[C@H]1Cc2c([nH]c3ccccc23)[C@@H](c2ccc(Cl)cc2)N1C(=O)CCNC(C)(C)C	16.6% (inactive)
O=C1NC(=O)C(CSc2ccccc2)(c2ccccc2)N1 (stereo not given)	99.9% (inactive)
Cn1nc(C(F)(F)F)c(-c2cc(C(F)(F)F)cc(C(F)(F)F)c2)c1-c1ccc(OCc2ccc(Cl)cc2)cc1O	-39.9% (active)
